According to PubChem BioAssay AID2129 (The Scripps Research Institute Molecular Screening Center, 2009):
Among all 320,000 compounds or so, about 2,200 (0.69%) were called active.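 The calls were made as follows: active = inhibition above the mean of all tested compounds plus 3 SD, cutoff set per campaign (cut at about 30% in these data); inactive = the rest.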 Shown is part of a subset that was picked to be rich in actives.

The molecules below were run against Bcl-2-like protein 1 (Homo sapiens) (UniProt Q07817) (assay: Bcl-xL/Bim BH3 interaction blockers – biochemical, fluorescence polarization, HTS, primary screen (AID 2129;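 also: 0% = DMSO wells and 100% = unlabeled Bim-BH3 peptide competitor; inhibitors lower millipolarization by displacing the labeled peptide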)). Conditions: GST-Bcl-xL / FITC-Bim BH3 peptide fluorescence polarization; at 10.9 µM; active compounds read high.
Chain of Bcl-2-like protein 1 (Homo sapiens) (Q07817 whole entry, looked up): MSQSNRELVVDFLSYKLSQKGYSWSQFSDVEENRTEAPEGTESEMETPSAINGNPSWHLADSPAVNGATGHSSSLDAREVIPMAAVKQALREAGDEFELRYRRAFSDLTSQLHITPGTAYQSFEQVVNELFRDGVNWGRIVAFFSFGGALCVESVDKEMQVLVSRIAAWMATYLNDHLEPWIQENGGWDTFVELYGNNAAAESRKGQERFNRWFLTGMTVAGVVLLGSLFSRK

Structure (SMILES)	inhibition
CC(=NC1CCN(Cc2ccccc2)CC1)c1c(O)n(C)c(=O)n(C)c1=O	14.7% (inactive)
COc1ccc(CN2C(=O)NC(=O)/C(=C\c3ccc(OC)c(OC)c3OC)C2=O)cc1	-7.16% (inactive)
Cc1cccc(NC(=O)OC2CN3CCC2CC3)c1 (stereo not given)	-2.32% (inactive)
Cc1cc(/C=C2/C(=O)NC(=O)N(Cc3ccco3)C2=O)c(C)n1-c1ccc(C(=O)O)cc1	-1.1% (inactive)
O=C1NC(=O)N(c2ccccc2)C(=O)/C1=C/c1ccc([N+](=O)[O-])s1	26.3% (inactive)
N#CC1=C(N)Oc2c(c(=O)oc3ccccc23)C1c1ccccc1OC(=O)c1cccs1 (stereo not given)	3.02% (inactive)
CCNc1nc2[nH]c(=O)c3c(c2s1)OC(N)=C(C#N)C3c1cccs1 (stereo not given)	30.4% (active)
Cc1ccc(N(C)C(=O)Oc2cccc3ccc(C)nc23)cc1	0.48% (inactive)
O=c1c2ccccc2nc(/C=C/c2ccc(F)cc2)n1-c1ccccc1O	0.24% (inactive)
COc1ccc(N2C(=O)/C(=C/c3ccco3)C(=O)NC2=S)cc1	32.5% (active)
Cc1ccccc1N1C(=O)NC(=O)/C(=C\c2cc(C)n(C)c2C)C1=O	2.98% (inactive)
NCCc1c[nH]c2ccc(O)cc12	4.75% (inactive)
Cc1ccc2c(c1)C1CN(C)CCC1N2C(=O)Cn1nnc(-c2ccccc2F)n1 (stereo not given)	4.75% (inactive)
Cc1ccc(-n2c(O)c(C=NCC3CCCO3)c(=O)[nH]c2=O)c(C)c1 (stereo not given)	-2.2% (inactive)
COc1cccc(N2C(=O)NC(=O)/C(=C\c3cn(C)c4ccccc34)C2=O)c1	36.2% (active)
